Source: PubChem BioAssay (several laboratories)
SENP6 inh – blocks the human protease SENP6; Q9GZR1; Recombinant SENP6 catalytic domain, aminoluciferin luminescence; inhibition, % at 10 µM; hit rate 1.8% among 330,000; AID 2599;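 active = inhibition above about 50% at the single tested dose, limit read from the data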
HSP90 refold inh – HSP90 refolding inhibition in rabbit reticulocyte lysate | AID 1789 | inhibition, % at 5.6 µM | hit rate 0.91% among 290,000 | luciferase refolding luminescence, 3 h;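 active = inhibition above the screen-wide mean plus 3 SD, computed separately per campaign, cut at about 16% in these data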;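 note: inhibitors lower the luminescence because luciferase stays unfolded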
SENP7 block – SENP7 protease inhibition | AID 434973 | hit rate 1.5% among 330,000 | inhibition, % at 5 µM | recombinant SENP7, Z-RLRGG-aminoluciferin luminescence, 40 min;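 active = inhibition above about 50% at the single test dose, limit read from the data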
SENP8 block-1 – blocks human SENP8 cleavage of Nedd8 substrate. inhibition, % at 20 µM. hit rate 0.64% among 360,000. Q96LD8. recombinant SENP8, Nedd8 substrate fluorescence; in the data active = inhibition mostly above about 40%, no sharp cut-off; inactive = mostly below about 27%
Target sequence (Q96LD8 whole entry, looked up): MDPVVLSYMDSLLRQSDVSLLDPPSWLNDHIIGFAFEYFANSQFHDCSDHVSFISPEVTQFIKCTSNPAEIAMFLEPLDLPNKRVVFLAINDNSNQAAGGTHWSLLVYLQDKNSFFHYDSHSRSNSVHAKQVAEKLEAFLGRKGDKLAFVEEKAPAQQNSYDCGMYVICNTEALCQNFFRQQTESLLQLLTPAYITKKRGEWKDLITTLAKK
SENP8 block-2 – inhibitors of human SENP8 protease | purified SENP8, Z-RLRGG-aminoluciferin cleavage, luminescence | Q96LD8 | hit rate 1.2% among 330,000 | inhibition, % at 10 µM | AID 2540; in the data active = inhibition above about 50%
SENP8 conf – confirmation of human SENP8 protease inhibitors; shares compounds with SENP7 block; Recombinant SENP8, Z-RLRGG-aminoluciferin luminescence, 60 min; inhibition, % at 12.5 µM; hit rate 40% among 6,200; AID 488912;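 active = mean inhibition across replicates above about 50%, limit read from the data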
SENP6 conf – human SENP6 inhibition, confirmed; recombinant SENP6, Z-RLRGG-aminoluciferin luminescence; AID 488915; hit rate 58% among 6,200; shares compounds with SENP7 block; inhibition, % at 12.5 µM
SENP7 conf – human SENP7 inhibition, confirmed; inhibition, % at 12.5 µM; hit rate 69% among 6,200; recombinant SENP7, Z-RLRGG-aminoluciferin luminescence, 40 min; AID 488917; shares compounds with SENP7 block
Casp3 SENP sel – inhibits human caspase-3 in SENP selectivity test. purified caspase-3, Z-DEVD-aminoluciferin luminescence, 60 min. AID 488918. shares compounds with SENP7 block. hit rate 60% among 6,200. inhibition, % at 12.5 µM;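 active = mean inhibition above about 50%, limit read from the data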
Target sequence (P42574 28-227 limits assumed): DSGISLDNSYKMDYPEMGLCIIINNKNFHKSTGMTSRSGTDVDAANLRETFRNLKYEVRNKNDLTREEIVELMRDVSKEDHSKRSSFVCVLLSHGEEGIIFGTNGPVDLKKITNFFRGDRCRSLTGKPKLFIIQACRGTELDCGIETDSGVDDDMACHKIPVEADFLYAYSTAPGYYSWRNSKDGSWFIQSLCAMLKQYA
SENP luc ctr – interferes with luciferase luminescence in SENP counter-screen | shares compounds with SENP7 block | Pre-incubated SENP8/Z-RLRGG-aminoluciferin, luciferase luminescence interference | inhibition, % at 12.5 µM | hit rate 39% among 6,200 | AID 488919;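 active = mean inhibition above about 50% when retested at one dose, limit read from the data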
Of the large screens only hits and unclear results are named; the others gave an inactive call (follow-up assays come after a bar, where shown). Only some compounds are listed: those with a hit (about 2.8% of all), similar ones and a draw of the others.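 Rule for the calls, unless noted: active = mean inhibition above about 50% in the one-dose retest (limit read from the data); inactive = the rest.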

Cc1oc(-c2ccccc2F)nc1CS(=O)CC(=O)NCc1ccccc1 (stereo unspecified)	none
Cn1sc(NC(=O)c2cccc(Cl)c2)nc1=O	SENP6 inh 69, SENP7 block 70, SENP8 block-2 65 | SENP8 conf inactive | SENP6 conf 72 | SENP7 conf 92 | Casp3 SENP sel 82 | SENP luc ctr 72
CSc1ccc(C2NN=C(c3ccccc3)S2)cc1 (stereo unspecified)	SENP6 inh 91.7, SENP7 block 98.9, SENP8 block-2 92.5 (no result: HSP90 refold inh) | SENP8 conf 51.9 | SENP6 conf 53.3 | SENP7 conf inactive | Casp3 SENP sel 59.7 | SENP luc ctr inactive
COC(=O)c1cn(Cc2ccc(C(F)(F)F)cc2)cc(F)c1=O	none
COC(=O)c1ccc(N=Nc2ccccc2)cc1	SENP7 block 58.7 | SENP8 conf inactive | SENP6 conf 57.0 | SENP7 conf 85.7 | Casp3 SENP sel inactive | SENP luc ctr inactive
CC12CCC(C(=O)Nc3c(Cl)cccc3Cl)(C(Br)C1=O)C2(C)C (stereo unspecified)	none
CCCN1C(=O)/C(=C/c2nc3ccccc3c(=O)[nH]2)c2cc(C)ccc21	SENP6 inh 91.7 | SENP8 conf inactive | SENP6 conf inactive | SENP7 conf inactive | Casp3 SENP sel inactive | SENP luc ctr inactive
O=C(NC(=S)Nc1ccc(N2CCCCC2)cc1)c1ccco1	none
Cc1nc2c3cnn(-c4ccc(C)c(C)c4)c3ncn2n1	SENP6 inh 58 | SENP8 conf inactive | SENP6 conf inactive | SENP7 conf 68 | Casp3 SENP sel 79 | SENP luc ctr inactive
COc1ccc(C(=O)c2cc3ccc(O)cc3oc2=O)cc1	SENP6 inh 100, SENP7 block 97, SENP8 block-2 95 | SENP8 conf 96 | SENP6 conf 97 | SENP7 conf 102 | Casp3 SENP sel 98 | SENP luc ctr 95
CC(C)CN(CCCNC(=O)CN1C(=O)COc2ccc(S(=O)(=O)N3CCCCCC3)cc21)CC(C)C	none
CCN(C(=O)c1c(-c2ccccc2Cl)noc1C)C1CCCCC1	none
Cc1cc(N/C=C/C(=O)c2ccccc2)ccc1Br	SENP6 inh 67.0, SENP7 block 79.9, SENP8 block-2 62.2 | SENP8 conf inactive | SENP6 conf inactive | SENP7 conf inactive | Casp3 SENP sel inactive | SENP luc ctr inactive
CCOC(=O)COc1cccc2c(=O)n(CC(=O)N3CCN(C(=O)OCC)CC3)ccc12	none
CC(C)C(c1nnnn1Cc1ccc(F)cc1)N1CCN(Cc2ccc3c(c2)OCO3)CC1 (stereo unspecified)	none
O=C(/C=C/c1cccc(O)c1)c1ccc(N2CCOCC2)cc1	SENP6 inh 78, SENP7 block 74 | SENP8 conf inactive | SENP6 conf inactive | SENP7 conf inactive | Casp3 SENP sel inactive | SENP luc ctr 51
CSc1nnc(-c2ccccc2Cl)o1	none
Cc1csc(SCC(=O)Nc2ccc(F)cc2Cl)n1	none (no result: HSP90 refold inh)
CCOC(=O)CC1ON(C)C(=O)N1c1ccc(Cl)cc1Cl (stereo unspecified)	none
COC(=O)c1cccc(C23CC4(C2)[C@H](CN(Cc2ccc(C(F)(F)F)cc2)[C@@H]4c2ccccc2)C3c2ccc(Cl)nc2)c1 (stereo partly specified)	none (no result: HSP90 refold inh)
c1ccc(-c2nc(-c3ccncc3)no2)cc1	SENP6 inh 82, SENP7 block 80, SENP8 block-2 58 | SENP8 conf inactive | SENP6 conf inactive | SENP7 conf inactive | Casp3 SENP sel inactive | SENP luc ctr inactive
C(=C\c1ccccc1)/C=N/N1CCN(c2ccccn2)CC1	SENP6 inh 74, SENP7 block 56 | SENP8 conf inactive | SENP6 conf 52 | SENP7 conf inactive | Casp3 SENP sel 62 | SENP luc ctr inactive
